Assay results taken from PubChem BioAssay (Tox21).
Values without a mark were called inactive. Records with an inconclusive call do not appear. Entries that show only a call come without a potency. The source made the active and inactive calls. Unless noted, calls follow the shape of the dose curve; as a rule, active = well fitted curve in the direction sought with a large enough effect in the repeat runs; inconclusive = weak or mixed curves; inactive = no such curve, though single readings can be large; an effect the other way counts as inactive or inconclusive.

Legend:
[1] = qHTS assay to identify small molecule agonists of the constitutive androstane receptor (CAR) signaling pathway - cell viability counter screen (AID 1224836); also: nearly all actives have a fitted effect of over 45% in size
Outline: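 HepG2-CYP2B6-hCAR, 2500 cells/well, 4 h pre-incubation; cpd 15 conc + PK11195 0.75 uM final; 23 h, 37 C/5% CO2; CellTiter-Fluor, fluorescence.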

[2] = qHTS assay to identify small molecule antagonists of the constitutive androstane receptor (CAR) signaling pathway - cell viability counter screen (AID 1224837); also: nearly all actives have a fitted effect of over 45% in size
Outline: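 Multiplexed cytotoxicity read-out for the CAR antagonist screen: double-stable HepG2-CYP2B6-hCAR cells co-treated with 50 nM CITCO (final) and compound over 15 concentrations, incubated 23 hr, then assessed by CellTiter-Fluor fluorescence.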

[3] = molecular target: Nuclear receptor subfamily 1 group I member 3 (Homo sapiens) (UniProt Q14994); assay: qHTS assay to identify small molecule antagonists of the constitutive androstane receptor (CAR) signaling pathway (AID 1224838); also: nearly all actives have a fitted effect of over 40% in size
Sequence of Nuclear receptor subfamily 1 group I member 3 (Homo sapiens) (Q14994 whole entry, looked up): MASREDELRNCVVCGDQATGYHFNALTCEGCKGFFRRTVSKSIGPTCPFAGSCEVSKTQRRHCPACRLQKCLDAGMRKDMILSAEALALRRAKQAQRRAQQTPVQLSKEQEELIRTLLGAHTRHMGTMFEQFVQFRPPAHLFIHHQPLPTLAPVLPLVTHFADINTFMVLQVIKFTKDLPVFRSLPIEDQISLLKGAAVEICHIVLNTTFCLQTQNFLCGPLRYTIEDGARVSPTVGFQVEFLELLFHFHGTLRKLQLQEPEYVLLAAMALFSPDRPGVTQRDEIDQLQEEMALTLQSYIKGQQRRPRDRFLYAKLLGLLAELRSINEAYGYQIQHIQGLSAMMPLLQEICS
Outline: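 Compounds were titrated across 15 concentrations onto HepG2 cells double-stably expressing hCAR and a CYP2B6-2.2kb reporter, together with 50 nM CITCO (final). After 24 h at 37 C, luciferase activity was measured by luminescence.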

[4] = molecular target: Nuclear receptor subfamily 1 group I member 3 (Homo sapiens) (UniProt Q14994); assay: qHTS assay to identify small molecule agonists of the constitutive androstane receptor (CAR) signaling pathway (AID 1224839);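 also: HepG2 cells stably carrying human CAR and a CYP2B6 luciferase reporter; nearly all actives have a fitted effect of over 15% in size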
Outline: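 HepG2-CYP2B6-hCAR cells, 2500/well, 4 h pre-incubation; compounds 15 conc.; PK11195 0.75 uM final; 24 h, 37 C/5% CO2; ONE-Glo luciferase read.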

[5] = qHTS assay to identify small molecule antagonists of the estrogen related receptor signaling pathway with the pleiotropic PPARgamma coactivator (PGC) from Tox21 10K library - cell viability counter screen (AID 1224840; active = well fitted cell-killing curve with a large enough effect in the repeat runs, not every such curve was filed as active; also: nearly all actives have a fitted effect of over 40% in size)
Outline: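 Step one, plate 2,000 PGC/ERR cells per well; step two, incubate 6 h at 37 C/5% CO2; step three, pin-transfer compounds; step four, incubate 17.5 h; step five, add CellTiter-Fluor and read fluorescence after 30 min.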

[6] = qHTS assay to identify small molecule agonists of the hypoxia (HIF-1) signaling pathway - cell viability counter screen (AID 1224844; calls by dose curve; also: nearly all actives have a fitted effect of over 50% in size)
Outline: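 Tox21 10K compounds were added to HRE-bla ME-180 cells (0.5% dialyzed FBS) and incubated 17 hrs at 37C; ATP-based CellTiter-Glo luminescence then reported cell viability in the same wells.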

[7] = qHTS assay to identify small molecule agonists of H2AX (AID 1224845; active = well fitted activation curve with a large enough effect in the signal ratio in the repeat runs, not every such curve was filed as active; the % refers to the signal ratio)
Outline: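 Wild-type CHO-K1 cells, plated overnight, exposed 3hr at 37C to 15 concentrations (0.76% DMSO final). Lysed, then HTRF anti-pH2AX (S139) cryptate and anti-H2AX-d2 antibodies, 24 hr room temperature; 665/620 nm emission read.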

[8] = qHTS assay to identify small molecule agonists of the hypoxia (HIF-1) signaling pathway (AID 1224846; active = well fitted activation curve with a large enough effect in the signal ratio in the repeat runs, not every such curve was filed as active; the % refers to the signal ratio)
Outline: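 Steps: seed ME-180 HRE-bla cells (2,000/well, 0.5% dialyzed FBS); incubate 5 hrs at 37C; pin-transfer compounds or DMSO; incubate 17 hrs; add LiveBLAzer B/G substrate CCF4-AM; measure reporter activation by FRET.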

[9] = qHTS assay to identify small molecule agonists of H2AX - cell viability counter screen (AID 1224847; calls by dose curve; also: top concentration of the series differs between compounds; nearly all actives have a fitted effect of over 30% in size)
Outline: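 Cells plated first: CHO-K1, 1000 per well in 10% FBS medium, incubated overnight at 37C. Then 15-point compound titration added (final DMSO 0.76%) for 3 hr. Finally CellTiter-Glo added and luminescence read.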

[10] = qHTS RealTime-Glo MT Cell Viability Assay in HepG2 cells - 24 hour (AID 1224867); also: nearly all actives have a fitted effect of over 50% in size
Outline: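 Real-time, nonlytic viability: 600 HepG2 cells/well mixed with NanoLuc enzyme plus prosubstrate; 5 h settle, compound (DMSO) added by pintool; luminescence monitored over 40 h at 37 C.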

[11] = qHTS RealTime-Glo MT Cell Viability Assay in HEK293 cells - 32 hour (AID 1224868); also: nearly all actives have a fitted effect of over 50% in size; also: potency is read from the fitted curve at half-maximal effect; as to activity change, negative = cytotoxic: top concentration of the series differs between compounds
Outline: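 Cells + reagent dispensed (600 cells/well, HEK293) → 5 h at 37 C/5% CO2 → 23 nL compound in DMSO pinned → 40 h at 37 C → luminescence read at 0, 8, 16, 24, 32, 40 h.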

[12] = A CellTox Green Cytotoxicity Assay to monitor cytotoxicity in HEK293 cells - 0 hour (AID 1224869); also: nearly all actives have a fitted effect of over 50% in size
Outline: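 Cytotoxicity was tracked continuously in HEK293 cells by a DNA-binding dye excluded from viable cells. Compounds were transferred in DMSO 5 h after seeding; fluorescence was recorded at intervals up to 40 h.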

[13] = qHTS RealTime-Glo MT Cell Viability Assay in HepG2 cells - 40 hour (AID 1224870); also: nearly all actives have a fitted effect of over 50% in size
Outline: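 HepG2 cells (600/well) mixed with RealTime-Glo MT reagent, settled 5 h at 37 C/5% CO2 before compound addition. Nonlytic NanoLuc luminescence from viable-cell prosubstrate reduction read repeatedly during 40 h treatment at 37 C.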

[14] = molecular target: Luciferin 4-monooxygenase (Photinus pyralis) (UniProt P08659); assay: qHTS assay to identify small molecule inhibitors of firefly luciferase (AID 1224835); also: nearly all actives have a fitted effect of over 25% in size; also: potency is read from the fitted curve at half-maximal effect
Sequence of Luciferin 4-monooxygenase (Photinus pyralis) (P08659 whole entry, looked up): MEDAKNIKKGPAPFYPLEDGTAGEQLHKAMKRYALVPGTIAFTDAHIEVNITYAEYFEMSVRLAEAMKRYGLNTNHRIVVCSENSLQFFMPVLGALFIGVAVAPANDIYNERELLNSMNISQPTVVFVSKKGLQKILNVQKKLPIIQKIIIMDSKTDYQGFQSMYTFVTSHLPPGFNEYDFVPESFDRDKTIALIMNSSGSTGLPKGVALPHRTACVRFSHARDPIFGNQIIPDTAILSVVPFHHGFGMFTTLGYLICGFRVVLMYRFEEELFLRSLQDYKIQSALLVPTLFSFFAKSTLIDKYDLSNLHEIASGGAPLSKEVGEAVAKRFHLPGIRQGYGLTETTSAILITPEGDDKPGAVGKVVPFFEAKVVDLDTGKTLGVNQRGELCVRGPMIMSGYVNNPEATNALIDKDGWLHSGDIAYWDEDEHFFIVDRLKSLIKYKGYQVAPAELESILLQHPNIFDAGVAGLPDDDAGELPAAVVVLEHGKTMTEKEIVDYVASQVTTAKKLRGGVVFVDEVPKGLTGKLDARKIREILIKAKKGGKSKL
Outline: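 Biochemical qHTS: compounds run as interplate titrations against purified firefly enzyme, with D-luciferin and ATP each at its KM concentration. Light output recorded by CCD imaging.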

[15] = molecular target: Thyrotropin receptor (Homo sapiens) (UniProt P16473); assay: qHTS assay to identify small molecule agonists of the thyroid stimulating hormone receptor (TSHR) signaling pathway (AID 1224843; calls by dose curve; also: nearly all actives have a fitted effect of over 45% in size; also: potency is read from the fitted curve at half-maximal effect)
Sequence of Thyrotropin receptor (Homo sapiens) (P16473 whole entry, looked up): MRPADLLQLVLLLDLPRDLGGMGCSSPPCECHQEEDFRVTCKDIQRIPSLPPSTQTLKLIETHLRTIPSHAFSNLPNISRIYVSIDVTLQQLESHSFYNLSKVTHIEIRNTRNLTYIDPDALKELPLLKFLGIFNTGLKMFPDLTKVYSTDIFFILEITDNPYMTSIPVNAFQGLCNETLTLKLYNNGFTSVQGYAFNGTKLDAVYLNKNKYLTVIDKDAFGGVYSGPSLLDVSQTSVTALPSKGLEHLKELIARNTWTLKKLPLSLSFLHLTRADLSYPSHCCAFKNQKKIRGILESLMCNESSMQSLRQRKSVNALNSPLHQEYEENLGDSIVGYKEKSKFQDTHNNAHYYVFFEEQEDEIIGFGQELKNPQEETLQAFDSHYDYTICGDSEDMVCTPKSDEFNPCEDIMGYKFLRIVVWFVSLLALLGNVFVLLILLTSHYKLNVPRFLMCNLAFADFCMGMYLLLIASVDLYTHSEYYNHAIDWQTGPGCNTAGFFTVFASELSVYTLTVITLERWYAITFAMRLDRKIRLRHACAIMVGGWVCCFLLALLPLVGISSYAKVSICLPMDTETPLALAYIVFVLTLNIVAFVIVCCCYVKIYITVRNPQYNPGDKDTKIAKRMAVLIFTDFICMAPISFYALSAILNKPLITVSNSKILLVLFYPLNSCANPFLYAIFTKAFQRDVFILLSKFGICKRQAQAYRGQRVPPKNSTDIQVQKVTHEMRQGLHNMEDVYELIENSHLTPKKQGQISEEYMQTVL
Outline: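 Steps: seed 800 TSHR-HEK293 cells per well; add test compound and hold 30 min at ambient temperature; dispense cAMP-d2 then anti-cAMP cryptate; incubate 1 h at ambient; measure fluorescence intensity.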

[16] = qHTS assay to identify small molecule antagonists of the estrogen related receptor (ERR) signaling pathway from Tox21 library (AID 1224848); also: nearly all actives have a fitted effect of over 50% in size
Outline: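 Luminescent reporter read-out (ONE-Glo) from NTP's ERR cell line after 18 h treatment at 37 C with DMSO-dissolved Tox21 compounds; cells pre-plated 6 h beforehand at 2,000 per well.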

[17] = qHTS assay to identify small molecule agonists of the estrogen related receptor (ERR) signaling pathway from Tox21 library (AID 1224849; calls by dose curve; also: nearly all actives have a fitted effect of over 15% in size); conditions: ERR reporter cell line, ONE-Glo luciferase, 18 h
Outline: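 Agonist signal is luciferase luminescence from an ERR reporter cell line treated 18 h at 37 C with DMSO-dissolved compounds, read 30 min after ONE-Glo addition at room temperature.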

[18] = qHTS assay to identify small molecule antagonists of the estrogen related receptor signaling pathway with the pleiotropic PPARgamma coactivator (PGC) from Tox21 10K library (AID 1224841; call rule not given here; also: potency is read from the fitted curve at half-maximal effect)
Outline: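 Antagonism in this quantitative HTS is taken from loss of luciferase signal in PGC/ERR cells. Cells (2,000/well) are treated with compounds in DMSO after a 6 h settling period and read by One-Glo luminescence after 18 h.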

[19] = qHTS assay to identify small molecule agonists of the estrogen related receptor signaling pathway with the pleiotropic PPARgamma coactivator (PGC) from Tox21 10K library (AID 1224842); also: nearly all actives have a fitted effect of over 15% in size; also: potency is read from the fitted curve at half-maximal effect
Outline: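 PGC/ERR reporter cell line, 2,000 cells per well, incubated 6 h at 37 C before 23 nL compound in DMSO was added. After 18 h at 37 C, One-Glo luminescence read following 30 min at room temperature.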

## CC1=CCC(=C(C)C)CC1
[1]
  Potency: inactive
[2]
  Potency: inactive
[3]
  Potency: inactive
[4]
  Potency: inactive
[5]
  Potency: inactive
[6]
  Potency: inactive
[7]
  Potency: inactive
[8]
  Potency: inactive
[9]
  Potency: inactive
[10]
  Potency: inactive
[11]
  Potency: inactive
[12]
  Potency: inactive
[13]
  Potency: inactive

## COC(=O)c1ccccc1OC
[14]
  Potency: inactive
[1]
  Potency: inactive
[5]
  Potency: inactive
[15]
  Potency: inactive
[6]
  Potency: inactive
[7]
  Potency: inactive
[8]
  Potency: inactive
[16]
  Potency: inactive
[17]; at 92.4 µM (top of the series)
  activity change, positive = activation: 0.916%
[10]
  Potency: inactive
[12]
  Potency: inactive
[13]
  Potency: inactive

## O=C(O)CCN(C1(C(=O)NO)CCCC1)S(=O)(=O)c1ccc(Oc2ccc(F)cc2)cc1
[1]
  Potency: inactive
[2]
  Potency: inactive
[3]
  Potency: inactive
[4]
  Potency: inactive
[5]
  Potency: inactive
[15]
  Potency: inactive
[6]
  Potency: inactive
[7]
  Potency: inactive
[8]
  Potency: inactive
[9]
  Potency: inactive
[16]
  Potency: inactive
[17]; at 92.4 µM (top of the series)
  activity change, positive = activation: 4.9%
[10]
  Potency: inactive
[11]
  Potency: inactive
[12]
  Potency: inactive
[13]
  Potency: inactive

## OC12N=C(c3ccccc3)SC1Cc1cc(Cl)ccc12 (stereo not given)
[14]
  Potency: 35.6 µM (active)
[1]
  Potency: inactive
[2]
  Potency: inactive
[18]
  Potency: inactive
[19]
  Potency: 8.63 µM (active)
[6]
  Potency: inactive
[7]
  Potency: inactive
[8]
  Potency: inactive
[16]
  Potency: inactive
[17]; at 92.4 µM (top of the series)
  activity change, positive = activation: 47.6% (active)
[10]
  Potency: inactive
[12]
  Potency: inactive
[13]
  Potency: inactive

## CCCc1ccc(OCC(=O)N2CCN(C(=O)COc3ccc(CCC)cc3OC)CC2)c(OC)c1
[14]
  Potency: inactive
[1]
  Potency: inactive
[3]
  Potency: inactive
[4]
  Potency: inactive
[18]
  Potency: 16.8 µM (active)
[19]
  Potency: inactive
[15]
  Potency: inactive
[7]
  Potency: inactive
[9]
  Potency: inactive
[17]; at 42.5 µM (top of the series)
  activity change, positive = activation: -21.5%
[11]
  Potency: 8.49 µM (active)
[12]
  Potency: inactive
[13]
  Potency: inactive

## CCc1oc2ccccc2c1C(=O)c1cc(I)c(O)c(I)c1
[14]
  Potency: inactive
[1]
  Potency: inactive
[2]
  Potency: inactive
[5]
  Potency: inactive
[15]
  Potency: inactive
[7]
  Potency: inactive
[10]
  Potency: inactive
[11]
  Potency: inactive
[12]
  Potency: inactive
[13]
  Potency: inactive

## COC(=O)Nc1nc2ccc(C(=O)c3ccccc3)cc2[nH]1
[1]
  Potency: inactive
[2]
  Potency: inactive
[3]
  Potency: inactive
[5]
  Potency: inactive
[15]
  Potency: inactive
[8]
  Potency: inactive
[9]
  Potency: inactive
[10]
  Potency: inactive
[12]
  Potency: inactive
[13]
  Potency: inactive

## CC(=O)CC(=O)Nc1ccc(S(=O)(=O)O)cc1
[14]
  Potency: inactive
[1]
  Potency: inactive
[2]
  Potency: inactive
[5]
  Potency: inactive
[15]
  Potency: inactive
[7]
  Potency: inactive
[8]
  Potency: inactive
[10]
  Potency: inactive
[12]
  Potency: inactive
[13]
  Potency: inactive

## COc1cc2nc(N3CCN(C(=O)c4ccco4)CC3)nc(N)c2cc1OC
[1]
  viability change, negative = cytotoxic: -2.7% [at 19 µM]
[2]
  activity change, negative = cytotoxicity: -2.45% [at 19 µM]
[3]
  activity, negative = inhibition: 3.26% [at 19 µM]
[4]
  activation: 0.371% [at 19 µM]
[15]
  activation: -0.792% [at 19 µM]
[9]
  activity change, negative = cytotoxicity: -2.17% [at 31.6 µM]
[10]
  activity change, negative = cytotoxicity: -23% [at 15.8 µM]
[11]
  activity change, negative = cytotoxic: -17.7% [at 15.8 µM]
[12]
  cytotoxicity: 2.18% [at 15.8 µM]

## O=c1[nH]c(=O)n([C@H]2C[C@H](O)[C@@H](CO)O2)cc1F
[14]
  Potency: inactive
[1]
  Potency: inactive
[5]
  Potency: inactive
[15]
  Potency: inactive
[6]
  Potency: inactive
[10]
  Potency: inactive
[12]
  Potency: inactive
[13]
  Potency: inactive

## NC(=S)NC(N)=S
[1]
  Potency: inactive
[2]
  Potency: inactive
[3]
  Potency: inactive
[4]
  Potency: inactive
[5]
  Potency: inactive
[15]
  Potency: inactive
[6]
  Potency: inactive
[7]
  Potency: inactive
[8]
  Potency: inactive
[9]
  Potency: inactive
[10]
  Potency: inactive
[11]
  Potency: inactive
[12]
  Potency: inactive
[13]
  Potency: inactive

## CN(C)[C@@H](CCOc1cccc2ccccc12)c1ccccc1
[2]
  Potency: inactive
[3]
  Potency: inactive
[4]
  Potency: inactive
[15]
  Potency: 33.5 µM (active)
[8]
  Potency: inactive
[17]; at 42.5 µM (top of the series)
  activity change, positive = activation: -27.2%
[12]
  Potency: inactive
